From PubChem BioAssay
Activity calls are given as the source filed them.

Key:
[1] = binders of probe aFSTL3 on microarray, primary screen, stem cell growth factor project, biochemical, small-molecule microarray, fluorescence 635/667 (AID 1064); settings: higher = more signal;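 further: measures binding of the biotinylated anti-FSTL3 antibody to printed compounds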
[2] = binders from COS7 lysate, DM2A8 probe, primary screen, torsin A project, cell lysate, small-molecule microarray, fluorescence 635/667 (AID 1065); settings: higher = more signal, COS7 lysate expressing mutant human TOR1A
[3] = binders of probe aFGF2 on microarray, primary screen, stem cell growth factor project, biochemical, small-molecule microarray, fluorescence 635/667 (AID 1067); settings: higher = more signal;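 further: measures binding of biotinylated aFGF2 protein to printed compounds on slides; z-score merges feature fluorescence and signal-to-noise across triplicate slides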
[4] = binders of probe aFGF10 on microarray, primary screen, stem cell growth factor project, biochemical, small-molecule microarray, fluorescence 635/667 (AID 1071); settings: higher = more signal;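 further: score merges 667 nm spot intensity and signal to noise from triplicate slides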
[5] = target: Neurogenic locus notch homolog protein 2 (Homo sapiens) (UniProt Q04721); assay: Notch2 binders on small-molecule microarrays, primary screen, biochemical, small-molecule microarray, 635 nm fluorescence, stem cell growth factors (AID 1073); settings: Notch2 binding, higher = more signal
Chain of Neurogenic locus notch homolog protein 2 (Homo sapiens) (Q04721 whole entry, looked up, canonical isoform): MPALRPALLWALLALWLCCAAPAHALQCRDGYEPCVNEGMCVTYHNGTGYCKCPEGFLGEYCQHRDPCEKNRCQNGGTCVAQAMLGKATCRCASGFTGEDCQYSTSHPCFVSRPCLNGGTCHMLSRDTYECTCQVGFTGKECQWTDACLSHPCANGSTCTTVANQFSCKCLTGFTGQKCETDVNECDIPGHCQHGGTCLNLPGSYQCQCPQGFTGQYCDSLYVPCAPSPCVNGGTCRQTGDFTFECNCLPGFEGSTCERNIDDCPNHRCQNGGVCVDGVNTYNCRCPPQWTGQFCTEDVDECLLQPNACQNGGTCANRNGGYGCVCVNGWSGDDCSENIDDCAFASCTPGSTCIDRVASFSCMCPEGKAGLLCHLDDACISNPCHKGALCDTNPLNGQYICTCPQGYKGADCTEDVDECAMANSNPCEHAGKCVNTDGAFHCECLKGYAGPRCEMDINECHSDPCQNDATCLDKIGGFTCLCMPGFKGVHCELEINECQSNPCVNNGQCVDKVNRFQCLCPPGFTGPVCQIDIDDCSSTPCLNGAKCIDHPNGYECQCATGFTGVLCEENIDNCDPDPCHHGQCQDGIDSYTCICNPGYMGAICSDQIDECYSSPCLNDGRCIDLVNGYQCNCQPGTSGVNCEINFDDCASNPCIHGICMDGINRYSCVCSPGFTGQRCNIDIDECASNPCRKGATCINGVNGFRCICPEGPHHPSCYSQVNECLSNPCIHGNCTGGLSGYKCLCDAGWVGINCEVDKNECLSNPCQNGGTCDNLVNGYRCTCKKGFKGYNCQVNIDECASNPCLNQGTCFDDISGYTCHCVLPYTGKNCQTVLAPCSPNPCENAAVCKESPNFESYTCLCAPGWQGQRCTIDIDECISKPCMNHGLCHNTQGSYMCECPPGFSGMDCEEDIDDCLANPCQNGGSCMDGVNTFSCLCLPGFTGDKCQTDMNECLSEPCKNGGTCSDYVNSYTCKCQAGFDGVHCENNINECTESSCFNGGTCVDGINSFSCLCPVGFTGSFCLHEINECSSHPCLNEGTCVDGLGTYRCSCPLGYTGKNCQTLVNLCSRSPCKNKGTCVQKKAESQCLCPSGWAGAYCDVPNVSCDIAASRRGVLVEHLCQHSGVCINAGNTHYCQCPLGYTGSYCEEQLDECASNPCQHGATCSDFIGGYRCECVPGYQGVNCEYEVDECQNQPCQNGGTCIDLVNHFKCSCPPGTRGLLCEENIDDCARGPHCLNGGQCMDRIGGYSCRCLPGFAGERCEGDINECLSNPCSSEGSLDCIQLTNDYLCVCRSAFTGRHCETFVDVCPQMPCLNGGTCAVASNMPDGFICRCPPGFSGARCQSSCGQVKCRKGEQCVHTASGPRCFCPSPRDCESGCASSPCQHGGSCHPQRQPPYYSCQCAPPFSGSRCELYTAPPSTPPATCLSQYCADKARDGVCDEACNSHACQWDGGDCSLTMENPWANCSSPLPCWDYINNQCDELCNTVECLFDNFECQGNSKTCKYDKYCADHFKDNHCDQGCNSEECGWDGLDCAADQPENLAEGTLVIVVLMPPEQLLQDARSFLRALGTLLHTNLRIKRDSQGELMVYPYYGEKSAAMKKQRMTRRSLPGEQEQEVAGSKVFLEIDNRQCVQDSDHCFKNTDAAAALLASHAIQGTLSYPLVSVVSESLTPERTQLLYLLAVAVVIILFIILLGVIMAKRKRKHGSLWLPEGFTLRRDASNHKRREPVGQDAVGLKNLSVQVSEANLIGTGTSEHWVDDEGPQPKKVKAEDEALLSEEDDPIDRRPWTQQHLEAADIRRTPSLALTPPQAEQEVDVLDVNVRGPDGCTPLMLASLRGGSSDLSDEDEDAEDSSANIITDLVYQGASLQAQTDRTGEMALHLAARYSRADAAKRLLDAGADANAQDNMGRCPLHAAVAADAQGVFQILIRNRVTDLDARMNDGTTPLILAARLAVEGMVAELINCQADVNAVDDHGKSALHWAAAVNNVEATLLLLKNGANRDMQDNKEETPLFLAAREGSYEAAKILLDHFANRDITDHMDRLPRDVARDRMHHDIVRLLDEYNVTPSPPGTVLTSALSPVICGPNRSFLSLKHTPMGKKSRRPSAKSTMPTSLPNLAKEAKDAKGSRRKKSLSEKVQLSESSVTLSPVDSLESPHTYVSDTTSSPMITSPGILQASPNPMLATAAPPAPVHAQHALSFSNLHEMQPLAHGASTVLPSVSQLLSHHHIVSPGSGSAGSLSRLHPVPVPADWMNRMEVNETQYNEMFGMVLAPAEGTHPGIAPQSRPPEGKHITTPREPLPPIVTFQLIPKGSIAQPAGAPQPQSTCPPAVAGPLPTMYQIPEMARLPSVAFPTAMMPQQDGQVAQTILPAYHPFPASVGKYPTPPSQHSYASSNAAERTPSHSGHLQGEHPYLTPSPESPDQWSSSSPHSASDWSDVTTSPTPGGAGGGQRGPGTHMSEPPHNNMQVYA

[6] = target: Pro-neuregulin-1, membrane-bound isoform (Homo sapiens) (UniProt Q02297); assay: NRG1 binders on small-molecule microarrays, primary screen, psychiatric disease protein project, biochemical, small-molecule microarray, fluorescence 635/667 (AID 1075); settings: NRG1 binding, 635 nm fluorescence, higher = more signal;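 further: score combines 667 nm spot fluorescence with signal to noise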
Chain of Pro-neuregulin-1, membrane-bound isoform (Homo sapiens) (Q02297 whole entry, looked up, the tested form may be a part, canonical isoform): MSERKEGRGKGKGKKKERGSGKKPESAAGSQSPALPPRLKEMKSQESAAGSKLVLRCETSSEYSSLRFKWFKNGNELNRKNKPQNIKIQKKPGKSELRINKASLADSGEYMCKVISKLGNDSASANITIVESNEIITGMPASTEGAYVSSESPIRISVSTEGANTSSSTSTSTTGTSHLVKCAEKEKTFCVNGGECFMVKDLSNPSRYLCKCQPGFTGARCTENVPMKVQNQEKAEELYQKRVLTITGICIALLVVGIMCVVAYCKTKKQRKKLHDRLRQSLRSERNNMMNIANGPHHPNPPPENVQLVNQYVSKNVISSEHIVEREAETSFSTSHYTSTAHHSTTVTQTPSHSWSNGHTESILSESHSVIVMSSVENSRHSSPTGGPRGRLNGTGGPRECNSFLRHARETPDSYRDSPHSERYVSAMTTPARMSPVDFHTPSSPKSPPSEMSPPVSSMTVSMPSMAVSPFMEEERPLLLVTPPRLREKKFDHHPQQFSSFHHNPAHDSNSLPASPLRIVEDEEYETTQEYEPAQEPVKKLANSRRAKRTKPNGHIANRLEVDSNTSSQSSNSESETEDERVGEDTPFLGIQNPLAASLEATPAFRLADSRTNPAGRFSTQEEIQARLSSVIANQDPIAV

[7] = test system: Neuregulin-1 EGF-like domain; assay: binders of neuregulin-1 EGF-like domain, primary screen, biochemical, small-molecule microarray, 635 nm fluorescence (AID 1081); settings: small-molecule microarray binding, higher = more signal;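 further: binding of the protein to compounds printed on small-molecule microarray slides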
[8] = FRG1 promoter luciferase signal modulators, primary screen, FRG1 inhibition for FSHD, cell-based, C2C12 myotubes, firefly/Renilla luciferase, luminescence (AID 1084); settings: higher = more signal, called active from +8 up or from −8 down
[9] = binders of probe aFST on microarray, primary screen, stem cell growth factor project, biochemical, small-molecule microarray, fluorescence 635/667 (AID 1086); settings: higher = more signal;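 further: score merges 667 nm fluorescence with signal-to-noise of each printed compound spot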
[10] = binders of probe aHhip on microarray, primary screen, stem cell growth factor project, biochemical, small-molecule microarray, fluorescence 635/667 (AID 1087); settings: higher = more signal;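 further: score merges spot fluorescence at 667nm with spot signal to noise ratio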
[11] = test system: PRMT1 (protein arginine N-methyltransferase 1); assay: PRMT1 binders on small-molecule microarrays, primary screen, biochemical, small-molecule microarray, 635 nm fluorescence (AID 1088); settings: small-molecule microarray binding, higher = more signal;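 further: binding of Prmt1 protein to compounds spotted on small-molecule microarray slides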
[12] = yeast growth modulation, basal conditions, primary screen, YJM789 clinical isolate, OD600, 24 h (AID 1089);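 further: growth of clinical yeast isolate S. cerevisiae YJM 789 seeded 1000 cells per well; test concentration not given here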; settings: S. cerevisiae YJM789 growth, higher = more signal, called active from +8 up or from −8 down
[13] = fission yeast growth modulation, primary screen, strain 972, OD600, 24 h, no modulator (AID 1090);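 further: basal condition with compound alone and no growth modifier present; test concentration not given here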; settings: S. pombe 972 growth, higher = more signal, called active from +8 up or from −8 down
[14] = S. cerevisiae growth modulation with rapamycin, primary screen, strain BY4716, OD600, 96 h (AID 1091); settings: higher = more signal, called active from +8 up or from −8 down; further: test concentration not given here
[15] = target: Torsin-1A-interacting protein 2 (Homo sapiens) (UniProt Q8NFQ8); assay: LULL1 binders on small-molecule microarray, primary screen, cell lysate, human LULL1 lysate, 635/667 nm fluorescence (AID 1092); settings: hLULL1 lysate binding, 635 nm fluorescence, higher = more signal;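 further: probe is lysate of COS7 cells overexpressing human LULL1; score merges per-feature 667 nm fluorescence with signal-to-noise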
Chain of Torsin-1A-interacting protein 2 (Homo sapiens) (Q8NFQ8 whole entry, looked up): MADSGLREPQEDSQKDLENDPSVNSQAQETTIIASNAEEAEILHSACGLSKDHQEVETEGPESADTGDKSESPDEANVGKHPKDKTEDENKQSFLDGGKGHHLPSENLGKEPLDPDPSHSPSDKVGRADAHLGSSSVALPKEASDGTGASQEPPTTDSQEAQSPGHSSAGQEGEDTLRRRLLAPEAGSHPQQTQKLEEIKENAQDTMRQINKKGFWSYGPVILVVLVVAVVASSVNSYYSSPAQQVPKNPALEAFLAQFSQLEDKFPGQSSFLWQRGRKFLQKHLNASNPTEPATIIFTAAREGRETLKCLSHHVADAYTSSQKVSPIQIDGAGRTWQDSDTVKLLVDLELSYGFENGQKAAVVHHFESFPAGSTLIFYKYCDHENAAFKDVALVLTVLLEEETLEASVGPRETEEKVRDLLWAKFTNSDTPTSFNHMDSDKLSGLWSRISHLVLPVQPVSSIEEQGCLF

[16] = E. coli growth modulation, two-sided OD650, primary screen, E. coli filamentation project, strain DRC41, 24 h (AID 1093); settings: OD650, 24 h, higher = more signal, called active from +8 up or from −8 down;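 further: MC1000 strain lacking acrAB efflux and sulA so SOS filamentation is blocked; test concentration not given here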
[17] = small-molecule microarray binders of probe aLefty2, primary screen, biochemical, biotinylated probe, 635/667 nm fluorescence (AID 1094); settings: higher = more signal;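 further: score merges spot fluorescence near 667 nm with spot signal-to-noise ratio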
[18] = test system: Noggin (protein binding on small-molecule microarray); assay: Noggin binders on small-molecule microarray, primary screen, biochemical, 635/667 nm fluorescence (AID 1095); settings: 635 nm fluorescence, higher = more signal;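 further: score merges 667 nm feature fluorescence with signal to noise over triplicate slides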
[19] = target: Neurogenic locus notch homolog protein 3 (Homo sapiens) (UniProt Q9UM47); assay: NOTCH3 binders on small-molecule microarray, primary screen, biochemical, 635/667 nm fluorescence (AID 1096); settings: NOTCH3 binding, 635 nm fluorescence, higher = more signal
[20] = small-molecule microarray binders of probe aEGFR, primary screen, biochemical, biotinylated probe, 635/667 nm fluorescence (AID 1097); settings: higher = more signal;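 further: probe is a biotinylated anti-EGFR antibody binding compounds printed on slides; score combines fluorescence near 667 nm and signal to noise of each spot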

SMILES | composite z-score [1] | composite z-score [2] | composite z-score [3] | composite z-score [4] | composite z-score [5] | composite z-score [6] | composite z-score [7] | z-score [8] | composite z-score [9] | composite z-score [10] | composite z-score [11] | z-score [12] | z-score [13] | z-score [14] | composite z-score [15] | z-score [16] | composite z-score [17] | composite z-score [18] | composite z-score [19] | composite z-score [20]
CCOC(=O)[C@H](Cc1ccccc1)NC(=O)CCC1CC(OC(=O)NCCc2ccc(F)cc2)CC2(CCCC(COC(=O)NCCC(C)C)O2)O1 (stereo not given in full) | -0.397 | 0.813 | -0.0296 | -0.409 | 1.28 | 0.539 | 1.02 | -0.214 (inactive) | 0.296 | -0.201 | 1.56 | 0.91 (inactive) | 0.902 (inactive) | 0.783 (inactive) | 2.32 | 0.087 (inactive) | -0.145 | 1.24 | 1.07 | -0.0424
CCOC(=O)NN=C1C[C@@H](O)[C@@H](O)[C@@H]2[C@@H]3C(=O)N(CC)C(=O)[C@@H]3CC[C@H]12 | -0.431 | 0.36 | -0.1 | 0.389 | 0.384 | -0.313 | 0.539 | -0.323 (inactive) | 0.007 | -0.153 | -0.0481 | 0.213 (inactive) | 0.324 (inactive) | 0.71 (inactive) | 0.458 | 0.312 (inactive) | -0.25 | 0.583 | -0.387 | -0.034
COC(=O)CC=C[C@@H](C)[C@@H](C=NOC[C@@H](C)[C@H](OCc1ccccc1)C(C)C)OC | -0.598 | -0.163 | -0.0985 | 0.229 | 0.0445 | -0.296 | 0.413 | 0.947 (inactive) | -0.0348 | -0.395 | 0.823 | 0.0783 (inactive) | -0.466 (inactive) | 1.13 (inactive) | 0.227 | -0.0725 (inactive) | -0.215 | 0.293 | 0.232 | -0.126
CON=C[C@@H](OC)[C@H](C)C=CCC(=O)OC | -0.447 | 0.0818 | -0.191 | 0.172 | -0.0904 | -0.513 | -0.499 | -0.0681 (inactive) | 0.272 | 0.0401 | -0.608 | -0.177 (inactive) | -0.289 (inactive) | -0.0697 (inactive) | -0.312 | 0.0478 (inactive) | -0.0702 | 0.327 | -0.151 | -0.22
O=C1C[C@@H](O)[C@@H](O)[C@@H]2[C@@H]3C(=O)N(c4ccc(F)cc4F)C(=O)[C@@H]3CC[C@H]12 | -0.517 | 0.248 | -0.1 | 0.648 | 0.601 | 0.0794 | 0.354 | -0.536 (inactive) | 0.201 | 0.0373 | 0.599 | -0.175 (inactive) | -0.177 (inactive) | -0.147 (inactive) | 0.734 | 0.124 (inactive) | -0.0782 | 0.43 | 0.6 | -0.0695
O=C1[C@H]2[C@H]3[C@H](O)[C@H](O)CC(=NOC[C@@H](O)COCc4ccco4)[C@@H]3CC[C@H]2C(=O)N1Cc1ccccc1 | -0.645 | 0.389 | -0.171 | -0.0702 | 0.0535 | 0.39 | 1.24 | 0.668 (inactive) | 0.248 | -0.115 | 1.53 | -0.444 (inactive) | -0.801 (inactive) | -1.63 (inactive) | 2.66 | 0.267 (inactive) | -0.166 | 1.04 | 0.841 | 0.0673
CC(C)(C)N1C(=O)[C@H]2[C@@H]3C(=CC[C@H]2C1=O)C(=O)[C@H]1O[C@H]1[C@H]3O | -0.293 | 1.62 | -0.226 | 0.25 | -0.573 | -0.261 | 0.17 | 9.15 (active) | -0.546 | 0.0024 | 0.34 | -2.18 (inactive) | -4.57 (inactive) | -1.63 (inactive) | -0.758 | -2 (inactive) | -0.338 | -0.0454 | -0.615 | -0.152
CC(C)CON=C1C[C@@H](O)[C@@H](O)[C@@H]2[C@@H]3C(=O)N(Cc4ccc5c(c4)OCO5)C(=O)[C@@H]3CC[C@@H]12 | -0.345 | -0.142 | 0.0138 | 0.11 | -0.0138 | 0.474 | 0.814 | -0.197 (inactive) | -0.141 | 0.0659 | 0.731 | -0.12 (inactive) | 0.54 (inactive) | -0.409 (inactive) | 1.69 | -0.38 (inactive) | -0.195 | 0.697 | -0.173 | -0.192
CC(=O)OC[C@H]1O[C@H](CC=NO[C@H](C)c2cn([C@@H]3COC[C@H]3O)nn2)C=C[C@@H]1OC(C)=O | -0.239 | 0.0556 | -0.131 | 0.294 | 0.277 | -0.0528 | 0.422 | -0.956 (inactive) | -0.149 | -0.0673 | 0.611 | -2 (inactive) | -0.535 (inactive) | -0.277 (inactive) | -0.3 | -0.763 (inactive) | -0.23 | 0.411 | 0.212 | -0.0845
COC(=O)[C@H](CCSC)NC(=O)CC=C[C@@H](C)CO | -0.738 | 2.66 | -0.123 | 0.708 | 0.175 | -0.399 | 0.818 | -0.202 (inactive) | 0.325 | 0.484 | 1.53 | 0.0662 (inactive) | 0.319 (inactive) | 0.451 (inactive) | 1.3 | 0.612 (inactive) | -0.0944 | 1.54 | 0.703 | 0.493
COC(=O)[C@H](C)NC(=O)CCC1CC(OC(=O)NCc2cccc3ccccc23)CC2(CCCC(COC(=O)NCc3cccc(C(F)(F)F)c3)O2)O1 (stereo not given in full) | -0.428 | 0.182 | -0.0316 | 0.762 | 1.17 | 1.09 | 1.01 | -0.374 (inactive) | 0.657 | -0.271 | 1.41 | -2.05 (inactive) | -0.645 (inactive) | 0.523 (inactive) | 1.78 | -1.21 (inactive) | -0.139 | 0.6 | 1.09 | 0.151
